Assay results as given in PubChem BioAssay AID1445 (SRMLSC, 2008).
The whole screen tested about 220,000 compounds, of which about 910 (0.41%) were called active. Shown is part of a subset that was picked to be rich in actives. Results with a measured potency or affinity are listed apart. Values without a mark were called inactive.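 Rule for the calls: active = primary inhibition above the hit cutoff, then over 50% inhibition at one or more dose response concentrations (cut at about 23% in these data, passing the limit was not always enough); inconclusive = conflicting primary data, or primary hits not chosen for dose response; inactive = low primary inhibition, or under 50% at every dose.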

target: Aminopeptidase N (Plasmodium falciparum (isolate 3D7)) (UniProt O96935); test: malaria alanyl aminopeptidase activity blockers – biochemical, fluorogenic H-Leu-NHMec substrate, 1536-well (AID 1445); conditions: recombinant M1AAP, H-Leu-NHMec fluorogenic kinetic assay; at 30 µM, stronger effect = higher value unless noted;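 note: plate controls were DMSO full reaction for no effect and no enzyme background for full effect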
Sequence (O96935 whole entry, looked up): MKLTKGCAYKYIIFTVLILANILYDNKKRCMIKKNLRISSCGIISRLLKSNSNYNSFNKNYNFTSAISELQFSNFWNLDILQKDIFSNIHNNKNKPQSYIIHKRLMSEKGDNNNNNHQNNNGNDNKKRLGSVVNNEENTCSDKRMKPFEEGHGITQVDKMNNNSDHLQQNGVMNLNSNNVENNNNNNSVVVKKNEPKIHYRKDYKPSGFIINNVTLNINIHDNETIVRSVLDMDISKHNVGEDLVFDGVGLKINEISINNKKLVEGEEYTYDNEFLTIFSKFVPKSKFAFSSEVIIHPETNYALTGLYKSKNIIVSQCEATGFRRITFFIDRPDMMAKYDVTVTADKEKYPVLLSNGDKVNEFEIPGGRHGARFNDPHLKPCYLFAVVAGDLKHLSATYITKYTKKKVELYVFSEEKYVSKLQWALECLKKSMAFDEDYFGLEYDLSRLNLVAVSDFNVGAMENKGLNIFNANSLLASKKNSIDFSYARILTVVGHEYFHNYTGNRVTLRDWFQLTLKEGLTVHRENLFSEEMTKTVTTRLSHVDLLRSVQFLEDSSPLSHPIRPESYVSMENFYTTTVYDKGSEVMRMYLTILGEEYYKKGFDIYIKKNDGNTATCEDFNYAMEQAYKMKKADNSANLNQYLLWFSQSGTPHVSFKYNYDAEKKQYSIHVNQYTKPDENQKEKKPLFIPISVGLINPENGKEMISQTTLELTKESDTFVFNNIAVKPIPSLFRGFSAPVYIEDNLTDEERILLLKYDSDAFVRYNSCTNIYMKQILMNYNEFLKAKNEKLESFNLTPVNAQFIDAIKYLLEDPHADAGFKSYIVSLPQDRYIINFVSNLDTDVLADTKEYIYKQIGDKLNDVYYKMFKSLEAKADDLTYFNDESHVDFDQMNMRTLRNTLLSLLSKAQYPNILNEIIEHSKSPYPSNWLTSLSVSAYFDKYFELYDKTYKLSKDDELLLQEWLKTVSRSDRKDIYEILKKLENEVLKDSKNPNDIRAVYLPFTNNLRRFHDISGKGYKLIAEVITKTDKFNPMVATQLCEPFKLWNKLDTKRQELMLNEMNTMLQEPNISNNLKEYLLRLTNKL

Row | SMILES | inhibition
1 | CCc1nnc(NC(=O)CSc2nnc(CNC(=O)c3ccc(OC)c(OC)c3)o2)s1 | 0.34%
2 | O=C(CN1CCC(NC(=O)c2ccccc2Cl)CC1)NCc1ccco1 | 12.1%
3 | COc1ccc(Oc2cc(C)c3cccc(C)c3n2)cc1 | -2.89%
4 | CCOc1ccc(S(=O)(=O)Nc2cc(OC)ccc2OC)cc1 | 4.04%
5 | COc1ccc(/C=C2\N=C(SC)SC2=O)cc1OC | -0.19%
6 | COc1ccc(N2CCN(C(=O)CN3CCN(C(c4ccccc4)c4ccccc4)CC3)CC2)cc1 | 3.02%
7 | Cc1ccc(C2=Nc3ccc(Br)cc3C(c3ccncc3)=NN2)cc1 | -0.32%
8 | O=C(CSCc1ccccc1)N1CCN(c2cccc(C(F)(F)F)c2)CC1 | 6.51%
9 | Cc1[nH]c(=O)c(C#N)c2c1CSC(C)(C)C2 | 9.75%
10 | CCN1C(=O)/C(=C2\SC(=S)N(CCCOC)C2=O)c2ccccc21 | 0.63%
11 | O=C(CSc1nc(-c2cccs2)cc(C(F)(F)F)n1)NCc1ccco1 | 8.47%
12 | CCOc1ccc(-c2nnc3ccc(SCC(=O)Nc4nc5ccccc5s4)nn23)cc1 | -0.15%
13 | Cc1ccc(S(=O)(=O)N(C)C)cc1NC(=O)c1sccc1Cl | 0.57%
14 | CCN(CC)c1ccc2c(C)c(CN3CCOCC3)c(=O)oc2c1 | 7.04%
15 | O=c1oc2ccccc2nc1/C=C(O)/C=C\c1ccccc1 | 5.28%
16 | c1ccc(Nc2nc(N3CCCCC3)nc(N3CCCCC3)n2)cc1 | 2.1%
17 | CC(=NCc1ccncc1)C1=C(O)c2ccccc2C1=O | 23.6% (active)
18 | Cc1nc2c(C)cccn2c1/C(O)=C1\C(=O)C(=O)N(CCN(C)C)C1c1ccccc1 (stereo not drawn) | -2.63%
19 | Cc1cc(C)c(C#N)c(SCC(=O)c2cccs2)n1 | 2.39%
20 | CCOc1ccccc1N(CC(=O)NCCOC)C(=O)CCC(=O)Nc1ccccn1 | -5.17%
21 | CCN(C(=O)CSc1n[nH]c(-c2cccs2)n1)C1CCS(=O)(=O)C1 (stereo not drawn) | -0.17%
22 | O=C(CCC1N=C2c3ccccc3N=C(SCc3ccc(Cl)cc3)N2C1=O)NCc1ccco1 (stereo not drawn) | 11.4%
23 | COc1ccc(/C=C/C(=O)NC(=S)NNC(=O)c2cccnc2)cc1 | -8.48%
24 | CCOCCCn1c(=S)[nH]c2cc(C(=O)NCCCN(CC)CC)ccc2c1=O | 12.3%

Row | SMILES | inhibition
25 | COCCn1c(SCC#N)nnc1-c1ccc2c(c1)OCO2 | -1.51%
26 | Brc1ccccc1-c1csnn1 | 2.07%
27 | Cc1sc2nc3c(C(=O)N4CCCC4)cc(C(=O)c4ccccc4O)cn3c(=O)c2c1C | 17.2%
28 | O=C(NCc1cccs1)c1nc2c(nnn2Cc2ccc(F)cc2)c(=O)[nH]1 | 2.78%
29 | Cc1nn(-c2ccccc2)c(C)c1N | -5.19%
30 | N/C(Cc1nc(-c2ccc(Br)cc2)cs1)=N\O | 1.76%
31 | O=C(Oc1ccc(OC(=O)c2ccco2)c(S(=O)(=O)c2ccc(Cl)cc2)c1)c1ccco1 | 4.36%
32 | Cc1cccc(N(Cc2cc3ccccc3[nH]c2=O)C(=O)c2cccs2)c1 | 0.39%
33 | CCn1cc(C(=O)O)c(=O)c2cc(F)c(N/N=C/c3ccccc3[N+](=O)[O-])cc21 | -4.53%
34 | COCC1CCN(Cc2cn(-c3ccccc3F)nc2-c2cc(C)sc2C)CC1 | 0.56%
35 | CCOC(=O)C1CCCN(C(=O)c2cc(-c3ccc(F)cc3)nc3ccccc23)C1 (stereo not drawn) | 0.66%
36 | O=C(C1CC1)N1CCN(S(=O)(=O)c2ccc3c(c2)OCCO3)CC1 | 2.72%
37 | O=c1oc2c(CN3CCOCC3)c(O)ccc2c2ccccc12 | 3.91%
38 | Cc1ccc(NCN2C(=O)C3CC=CCC3C2=O)cc1 (stereo not drawn) | 2.04%
39 | Cc1nc(COC(=O)c2ccc(CO)cc2)cs1 | 4.37%
40 | CC(=O)N1CCc2cc(S(=O)(=O)CCC(=O)Nc3ccc4c(c3)OCCO4)ccc21 | 7.36%
41 | CC(/C=C1\SC(=S)N(NC(=O)c2ccncc2)C1=O)=C\c1ccccc1 | 13.9%
42 | CCNc1nc(SC(C)C(=O)Nc2ccccc2)nc(N(C)C)n1 (stereo not drawn) | 0.28%
43 | COc1ccc(CNC(=O)CCCN2C(=O)c3ccccc3C2=O)cc1 | 1.01%
44 | O=[N+]([O-])c1cc(S(=O)(=O)Nc2ccccc2)ccc1NCc1cccnc1 | 6.72%
45 | Cc1nc2ccccc2c2oc(C(=O)N3CCC(N4CCCCC4)CC3)cc12 | -1.44%
46 | Oc1ccc(Cl)cc1C=Nc1ccccc1Br | 1.39%
47 | Cc1nn(-c2ccccc2)c(Cl)c1/C=C1\C(=O)N(C)C(=S)N1C | 5.11%
48 | Cc1cc(C)n2nc(N)c(N=Nc3ccc4c(c3)OCO4)c2n1 | -0.91%
